D1 antagonist – antagonists of human D1 dopamine receptor | HEK293 TREx D1 cells, calcium flux, dopamine EC80; hits give low values | activity change, negative = inhibition, % at 10 µM | 3.2% of 360,000 active | AID 504652; in the data active = activity change below about -30%
Target sequence (P21728 whole entry, looked up): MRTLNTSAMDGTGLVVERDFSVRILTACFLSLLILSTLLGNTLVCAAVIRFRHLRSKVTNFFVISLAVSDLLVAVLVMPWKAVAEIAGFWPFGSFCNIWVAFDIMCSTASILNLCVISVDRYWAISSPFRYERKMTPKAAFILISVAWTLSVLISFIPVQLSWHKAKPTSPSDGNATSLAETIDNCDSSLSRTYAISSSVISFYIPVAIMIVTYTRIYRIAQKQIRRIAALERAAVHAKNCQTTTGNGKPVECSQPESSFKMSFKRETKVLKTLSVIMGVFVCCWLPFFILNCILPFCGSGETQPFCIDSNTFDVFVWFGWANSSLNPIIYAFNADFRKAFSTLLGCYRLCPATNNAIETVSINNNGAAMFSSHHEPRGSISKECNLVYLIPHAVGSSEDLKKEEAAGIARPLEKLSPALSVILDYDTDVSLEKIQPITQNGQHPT
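Cells carrying a force-coupled, tetracycline-inducible human D1 receptor report calcium flux. Each well gets a 10 s baseline, compound with 180 s monitoring, then an EC80 dopamine stimulus with a second 180 s kinetic read.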
TRHR agonist – agonists of human TRH receptor; P34981; TRHR cells, calcium flux fluo-8, FDSS agonist mode; activation, % at 2 µM; 0.18% of 360,000 active
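Read-out: compound-evoked intracellular calcium rise in TRHR cells, fluo-8 dye, kinetic FDSS fluorescence at 1 s/cycle following a 10-cycle baseline. Cells cultured overnight before dye loading (30 min–1.5 h, RT).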
D1 agonist – agonists of human D1 dopamine receptor; P21728; HEK293 T-REx D1 cells, calcium flux, agonist mode; activation, % at 2 µM; 1% of 360,000 active
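Agonism was scored from calcium flux recorded over 180 s (1 read/s) after pintool compound addition, following a 10-cycle baseline. Cells were inducible force-coupled HEK293 TREx D1, plated overnight at 30 C and loaded with no-wash calcium dye.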
TRHR enhancer – allosteric enhancers of human TRH receptor | P34981 | 0.66% of 360,000 active | enhancement, % at 2 µM | TRHR cells, fluo-8 calcium fluorescence, EC20 TRH enhancement; in the data active = enhancement above about 30%
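Enhancer read-out: after compound pinning and an initial kinetic agonist-mode read, an EC20 of TRH (10 nM final) was injected and fluo-8 calcium signal (Ex 480/Em 530) followed at 1 s/cycle for 100 cycles in TRHR-expressing cells.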
D1 PAM – potentiators of human D1 dopamine receptor | 0.036% of 360,000 active | HEK293 TREx D1 cells, calcium flux, dopamine EC20 potentiation | potentiation, % at 10 µM | AID 504651; in the data active = potentiation above about 30%
Each line names hits and unclear results; the compound was inactive in the other large screens; ! = a repeat was not active. A selection: hits, their analogues and other compounds. The true share with any hit is near 4.7%. Cut-off read from the data, not from the text of the source, unless noted: active = activation above about 30%; inactive = the rest.

O=C(NCC1CCN(Cc2cccc(Cl)c2)CC1)Nc1ccc(Cl)cc1	D1 antagonist -73.3, D1 agonist 31.5
CN1CCN(c2ccc(NC(=O)CSc3ccccc3)cc2F)CC1	D1 antagonist -53
CC(=O)N1CCc2cc(S(=O)(=O)CCC(=O)N3CCN(c4cccc(C)c4C)CC3)ccc21	none
c1ccc(C(c2ccccc2)N2CCN(Cc3nc(-c4cnccn4)no3)CC2)cc1	none
COc1ccc(NC(=O)CNC(=O)c2ccco2)cc1	none
Cc1cccc(Cn2c(SCc3ccc(C(=O)NCCc4ccccc4)cc3)nc3cccnc32)c1	none
COc1ccc(NC(=O)N2CCCc3ccccc32)cc1OC	D1 antagonist -55
COc1ccc(C(=O)Nc2nc3ccc(OC)cc3s2)cc1	none
Cc1cccn2c(Nc3ccccc3)c(-c3ccc(N4CCOCC4)cc3)nc12	D1 antagonist -45
CCOc1ccccc1NC(=O)Cn1c(=O)n(Cc2ccccc2)c(=O)c2c(C)c(C)sc21	none
CCn1c(=O)n(CC2CCC(C(=O)NC(C)C)CC2)c(=O)c2sccc21 (stereo not given)	none
CCOC(=O)c1ccc(NC(=O)CN(C)S(=O)(=O)c2ccc(OC)cc2)cc1	none
CCC(C)c1ccc(NC(=O)Nc2cccnc2)cc1 (stereo not given)	D1 antagonist -30.3
O=C(Nc1nc2ccc(F)cc2s1)c1nc(S(=O)(=O)Cc2ccccc2)ncc1Cl	none
O=C(Nc1ccccc1F)c1nc(S(=O)(=O)Cc2ccccc2F)ncc1Cl	D1 antagonist -44.5
CN(Cc1ccsc1)C(=O)CCc1nnc(Cc2c[nH]c3ccccc23)o1	TRHR enhancer 36
CCOC(=O)c1c(C)[nH]c(CCC(=O)Nc2c(C)cccc2CC)c1C	none
COc1ccc(CN(C)CC(=O)NC(=O)NCc2ccccc2)c(OC)c1	D1 antagonist -55.2
O=C(Nc1ccccc1C(=O)O)c1cccc(S(=O)(=O)N2CCCC2)c1	none
CCn1cc(C(=O)N2CCN(c3cccc(C)c3C)CC2)c(=O)c2ccc(C)nc21	none
Cc1ccc(CN2CCC(CNC(=O)c3cc4ccc5cccnc5c4[nH]3)CC2)cc1	D1 agonist 40.4
Cc1ccc(S(=O)(=O)N(C)C)cc1NC(=O)Nc1ccccc1F	D1 antagonist -43
COc1ccc(OC)c(C2(O)CSC(=Nc3cccnc3)N2Cc2ccco2)c1 (stereo not given)	none (no result: D1 antagonist)
COc1ccc(CNC(=O)c2cccn2-c2nnc(N3CCCC3)s2)c(OC)c1	none
COc1ccc(S(=O)(=O)N2CCN(Cc3ccc(Cl)cc3)CC2)cc1	none
CCC(Sc1nc2nccnc2c(=O)n1Cc1ccc(OC)cc1)C(=O)NC1CCCCC1 (stereo not given)	none
CC(C)c1ccc(NC(=O)C(Cc2ccccc2)NS(=O)(=O)c2ccc3c(c2)oc(=O)n3C)cc1 (stereo not given)	D1 antagonist -37
COc1cc(C2C(=O)N(C3CCCCCC3)CC(=O)N2CCC2=CCCCC2)ccc1OC(C)C (stereo not given)	none
CC(=O)Nc1cccc(NC(=O)CSc2cn(CC(=O)N3CCCCCC3)c3ccccc23)c1	none
O=C(CSCc1ccccc1)N/N=C/c1cc2c(cc1Br)OCO2	none
CN1CCN(NC(=O)/C=C/c2cccc(Cl)c2)CC1	none
Cc1ccc(NN2C(=O)C=C(c3ccc(Cl)cc3)C2=O)cc1	D1 antagonist -39
COc1ccc(C)cc1NC(=O)CSc1nnc(-c2ccco2)n1N	none
Cc1ccc(NC(=O)CN2CCCN(Cc3cc(C)ccc3C)S2(=O)=O)c(Cl)c1	none
Cc1ccc(OCC(=O)O/N=C(\N)c2ccccn2)cc1C	D1 antagonist -44
Cc1ccc(NS(=O)(=O)c2cccc(C(=O)NCC(c3ccco3)N3CCCC3)c2)cc1 (stereo not given)	D1 agonist 44.1 (no result: D1 PAM)
CCN(CC)c1ccc(/C=N/n2c(C)nc3ccccc3c2=O)cc1	none
Cc1nn(-c2ccccc2)c2c1N(CCCC(=O)NCc1ccc(Cl)cc1)C(=O)CS2	D1 antagonist -47.6
CC(=O)c1ccc(N2CCN(S(=O)(=O)c3ccc4c(c3)CC(C)N4C(C)=O)CC2)cc1 (stereo not given)	D1 antagonist -48
COc1cc2c(cc1OC)[C@@H]1Cc3ccc(OC)c(OC)c3CN1CC2	D1 antagonist -53.3
CC(=O)N1CCN(c2nc3c(F)cc(F)cc3s2)CC1	none (no result: D1 antagonist)
Cc1cccc(NC(=O)C2COc3ccccc3O2)c1 (stereo not given)	D1 antagonist -32
C=CCNC(=O)c1onc(CSc2cccc(OC)c2)c1C(=O)NCC=C	D1 antagonist -49
CCc1ccc(-n2c(=O)c3c4c(sc3n(CC(=O)N3CCCCC3CC)c2=O)CCC4)cc1 (stereo not given)	none
Cc1ccc(OCC(=O)Nc2nonc2-c2ccc(C)c(C)c2)cc1C	none
CC(C)/C=C/C(=O)N1CCCC(N2CCN(c3ccccc3F)CC2)C1 (stereo not given)	D1 antagonist -45.9
Cc1ccc(NC(=O)CC(NC(=O)c2ccccc2Cl)c2ccccc2)nc1 (stereo not given)	D1 antagonist -30.1 (no result: D1 PAM)
COc1ccccc1NC(=O)CSc1nnc(N)s1	none
Cc1nn(C)c(Oc2cccc(Cl)c2)c1C#N	none
CC1CCN(C(=O)CSc2nnc(CNC(=O)c3ccc(S(=O)(=O)N(C)C)cc3)o2)CC1	D1 antagonist -45
COc1cc(C(=O)NNC(=S)NC(=O)c2ccc(Cl)cc2)cc(OC)c1OC	D1 agonist 59.7
COc1ccc(C(=O)Nc2ccc3oc(-c4ccc(F)cc4Cl)nc3c2)cc1	D1 antagonist -37.6
CC1CCc2c(sc(NC(=O)CN3CCN(C(=O)c4ccco4)CC3)c2C#N)C1 (stereo not given)	D1 antagonist -31
CCCCC(NC(=O)Cc1c(C)c2cc3c(-c4ccccc4)coc3c(C)c2oc1=O)C(=O)O (stereo not given)	none
O=C(c1cc(COc2c(F)cccc2F)on1)N1CCC(c2ccncc2)CC1	none
CN1CCN(C(=O)c2c(NC(=O)c3ccco3)sc3c2CCC(C(C)(C)C)C3)CC1 (stereo not given)	D1 agonist 34
Cc1nc(C)c(-c2csc(N)n2)s1	D1 antagonist -31
CCOC(=O)C(Cc1cc(C(C)=O)ccc1OC(C)C)C(=O)OCC	D1 antagonist -34
COc1ccc(Br)cc1S(=O)(=O)N1CCCC1	D1 antagonist -36
Cc1ccc(S(=O)(=O)N2CCOCC2)cc1NC(=O)COC(=O)CCC(=O)c1ccc(F)cc1	D1 antagonist -30.9
C[C@@H](C(=O)NCc1ccccc1)[C@@H]1C[C@@]1(C)[C@@H](NC(=O)OCc1ccccc1)c1ccccc1	none
CC(C(=O)Nc1ccc2c(c1)OCCO2)c1ccc([N+](=O)[O-])cc1 (stereo not given)	D1 antagonist -51, D1 agonist 101
Cc1ccc(S(=O)(=O)N2CCOCC2)cc1C(=O)Nc1ccc(C(N)=O)cc1	D1 antagonist -32

Source: PubChem
